The supplement of paper PMC12494721
Counter-ions that a name gives are not always drawn.

Experiments:
Details in all cases: incubation time: 27 h, anaerobic, 37 °C;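 for the amine columns active = adjusted P below 0.05 in both replicates with a change the same way and a mean fold change under 0.8 or over 1.25; inactive = the rest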
[1] = test system: Clostridium sporogenes DSM 1664; test: growth (OD595) fold change vs plate DMSO controls (fold change (ratio)); higher = more growth
How it was run: (§1)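 After 27 h at 37 °C under anaerobic conditions, 96-well cultures in mGAM were shaken and read at 595 nm. The readings were blank-subtracted, corrected for compound background using 20 µM compound solutions in water, and converted to OD with a calibration factor of 5. Growth is defined as the fold change over the median of DMSO controls on each plate. Fold changes above 1.5 were set to NA, and each value is the mean of 2 biological replicates.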

Escherichia coli IAI1 [2] = test: as above
How it was run: as §1

[3] = test system: Klebsiella aerogenes DSM 30053; test: as above
How it was run: as §1

[4] = test system: Ruminococcus gnavus DSM 108212; test: as above
How it was run: as §1

[5] = test system: Klebsiella aerogenes DSM 30053; test: fold change of Histamine concentration vs plate DMSO controls (fold change (ratio)); higher = more amine produced, active = hit call of the paper (significant change in both replicates, either direction)
How it was run: (§2)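 Each value is the fold change relative to DMSO-only wells on the same plate. Four gut bacterial strains were grown anaerobically in mGAM at 37 °C for 27 h in 80 µL wells, starting at OD 0.1 before a 1:1 dilution, with compounds at 20 µM final (sweeteners 50 µM). Whole cultures were extracted with cold acetonitrile/methanol containing 0.1% formic acid, centrifuged, and amines were quantified by LC–triple-quadrupole MS (dynamic MRM) against external calibration curves with within-batch drift correction. Values are means of 2 biological replicates.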

[6] = test system: Clostridium sporogenes DSM 1664; test: fold change of Tryptamine concentration vs plate DMSO controls (fold change (ratio)); higher = more amine produced, active = hit call of the paper (significant change in both replicates, either direction)
How it was run: as §2

[7] = test system: Ruminococcus gnavus DSM 108212; test: as above
How it was run: as §2

Escherichia coli IAI1 [8] = test: fold change of Putrescine concentration vs plate DMSO controls (fold change (ratio)); higher = more amine produced, active = hit call of the paper (significant change in both replicates, either direction)
How it was run: as §2

[9] = test system: Klebsiella aerogenes DSM 30053; test: as above
How it was run: as §2

Escherichia coli IAI1 [10] = test: fold change of Cadaverine concentration vs plate DMSO controls (fold change (ratio)); higher = more amine produced, active = hit call of the paper (significant change in both replicates, either direction)
How it was run: as §2

[11] = test system: Klebsiella aerogenes DSM 30053; test: as above
How it was run: as §2

[12] = test system: Ruminococcus gnavus DSM 108212; test: fold change of 2-Phenylethylamine concentration vs plate DMSO controls (fold change (ratio)); higher = more amine produced, active = hit call of the paper (significant change in both replicates, either direction)
How it was run: as §2

SMILES	growth [1]	growth (Escherichia coli IAI1 [2])	growth [3]	growth [4]	fold change of Histamine concentration [5]	fold change of Tryptamine concentration [6]	fold change of Tryptamine concentration [7]	fold change of Putrescine concentration (Escherichia coli IAI1 [8])	fold change of Putrescine concentration [9]	fold change of Cadaverine concentration (Escherichia coli IAI1 [10])	fold change of Cadaverine concentration [11]	fold change of 2-Phenylethylamine concentration [12]
CC1CNc2c(cccc2S(=O)(=O)N[C@@H](CCCNC(=N)N)C(=O)N2CC[C@@H](C)C[C@@H]2C(=O)O)C1 (stereo partly drawn) [Argatroban] (20 µM)	1.12	0.953	1.16	0.732	0.986 (inactive)	0.976 (inactive)	0.987 (inactive)	0.978 (inactive)	1.04 (inactive)	1.01 (inactive)	1 (inactive)	0.937 (inactive)
COC(=O)[C@H](Cc1ccccc1)NC(=O)[C@@H](N)CC(=O)O [Aspartame] (50 µM)	1.05	0.921	0.997	1.01	1.03 (inactive)	0.944 (inactive)	1.01 (inactive)	0.968 (inactive)	1.01 (inactive)	1.04 (inactive)	0.99 (inactive)	1.04 (inactive)
Nc1ncnc2c1ncn2[C@@H]1O[C@H](CO)[C@@H](O)[C@@H]1O [Vidarabine] (20 µM)	1.1	1.07	0.99	0.857	1.05 (inactive)	0.947 (inactive)	0.935 (inactive)	1.11 (inactive)	1.02 (inactive)	0.957 (inactive)	0.989 (inactive)	0.976 (inactive)
CN1CCN(C(c2ccccc2)c2ccccc2)CC1 [Cyclizine hydrochloride] (20 µM)	0.981	0.984	0.972	1.16	1.07 (inactive)	0.968 (inactive)	0.996 (inactive)	1 (inactive)	1 (inactive)	1.02 (inactive)	0.987 (inactive)	1.03 (inactive)
CCCC1O[C@@H]2C[C@H]3[C@@H]4CCC5=CC(=O)C=C[C@]5(C)[C@H]4[C@@H](O)C[C@]3(C)[C@]2(C(=O)CO)O1 (stereo partly drawn) [Budesonide] (20 µM)	1.13	0.993	0.997	1.08	1.06 (inactive)	0.934 (inactive)	0.998 (inactive)	1.02 (inactive)	1.01 (inactive)	1.02 (inactive)	0.994 (inactive)	0.984 (inactive)
COc1nc(C)nc(Cl)c1NC1=NCCN1 [Moxonidine] (20 µM)	1.05	0.991	0.981	1.01	1.07 (inactive)	1 (inactive)	1.04 (inactive)	1 (inactive)	1.01 (inactive)	1.01 (inactive)	0.991 (inactive)	1.07 (inactive)
O=C(CCCCC(=O)Nc1c(I)cc(I)c(C(=O)O)c1I)Nc1c(I)cc(I)c(C(=O)O)c1I [Iodipamide] (20 µM)	0.854	1.01	0.982	0.98	1.04 (inactive)	1.02 (inactive)	0.925 (inactive)	1.13 (inactive)	1.02 (inactive)	1.01 (inactive)	0.989 (inactive)	0.892 (inactive)
O=C(O)c1cc(=O)c2c(OCC(O)COc3cccc4oc(C(=O)O)cc(=O)c34)cccc2o1 [Cromolyn disodium salt] (20 µM)	1.06	1.05	1.02	1.11	0.943 (inactive)	0.983 (inactive)	1.04 (inactive)	0.994 (inactive)	0.96 (inactive)	0.99 (inactive)	0.979 (inactive)	1.06 (inactive)
CCCCC1(COC(=O)CCC(=O)O)C(=O)N(c2ccccc2)N(c2ccccc2)C1=O [Suxibuzone] (20 µM)	0.913	1.04	1.06	1.12	0.877 (inactive)	1.07 (inactive)	0.929 (inactive)	0.993 (inactive)	0.987 (inactive)	0.957 (inactive)	1 (inactive)	0.906 (inactive)
CC1CS(=O)(=O)CCN1/N=C/c1ccc([N+](=O)[O-])o1 (stereo not drawn) [Nifurtimox] (20 µM)	1.13	1.03	0.924	1.04	0.593 (active)	0.895 (inactive)	0.971 (inactive)	0.949 (inactive)	0.949 (inactive)	0.974 (inactive)	0.998 (inactive)	1.03 (inactive)
CC(=C(CCO)SSCC1CCCO1)N(C=O)Cc1cnc(C)nc1N (stereo in doubt) [Fursultiamine hydrochloride] (20 µM)	1.08	1.03	0.989	0.992	1.04 (inactive)	0.983 (inactive)	0.969 (inactive)	1.09 (inactive)	1.01 (inactive)	0.973 (inactive)	0.986 (inactive)	0.967 (inactive)
CC(C)(Oc1ccc(CCNC(=O)c2ccc(Cl)cc2)cc1)C(=O)O [Bezafibrate] (20 µM)	1.06	1.01	0.993	0.854	0.964 (inactive)	0.996 (inactive)	1.01 (inactive)	0.997 (inactive)	0.991 (inactive)	0.983 (inactive)	0.992 (inactive)	1.01 (inactive)
CCN[C@@H]1C[C@H](N)[C@@H](O[C@H]2OC(CN)=CC[C@H]2N)[C@H](O)[C@H]1O[C@H]1OC[C@](C)(O)[C@H](NC)[C@H]1O [Netilmicin sulfate] (20 µM)	0.949	0.93	0.898	0.912	0.845 (inactive)	1.02 (inactive)	0.901 (inactive)	0.947 (inactive)	0.995 (inactive)	0.982 (inactive)	0.993 (inactive)	0.948 (inactive)
O=C(O)COCCN1CCN(C(c2ccccc2)c2ccc(Cl)cc2)CC1 (stereo not drawn) [Cetirizine dihydrochloride] (20 µM)	1.02	1.07	1.04	0.959	0.94 (inactive)	1.03 (inactive)	1.01 (inactive)	1.06 (inactive)	0.997 (inactive)	0.957 (inactive)	1 (inactive)	1.03 (inactive)
CC(=O)Nc1ccc(C(=O)O)cc1 [Acedoben] (20 µM)	1.09	1	0.977	0.997	1.02 (inactive)	0.935 (inactive)	1.03 (inactive)	1.01 (inactive)	1 (inactive)	1.02 (inactive)	0.995 (inactive)	1 (inactive)
O=C(Oc1ccccc1)n1c(C(F)(F)F)nc2cc(Cl)c(Cl)cc21 (20 µM)	0.822	0.604	0.714	0.827	1.39 (active)	1.11 (inactive)	0.875 (inactive)	1.38 (active)	0.931 (inactive)	1.59 (active)	0.926 (inactive)	0.917 (inactive)
CCn1cc(C(=O)O)c(=O)c2cnc(N3CCNCC3)nc21 [Pipemidic acid] (20 µM)	0.963	0	0.465	1.01	0.949 (inactive)	1.01 (inactive)	0.93 (inactive)	0.313 (active)	1.06 (inactive)	1.81 (active)	1.01 (inactive)	0.934 (inactive)
N[C@@H](C(=O)N[C@@H]1C(=O)N2C(C(=O)O)=C(Cl)CS[C@H]12)c1ccccc1 [Cefaclor hydrate] (20 µM)	0.594	0.999	1.06	0.999	0.947 (inactive)	0.846 (inactive)	0.783 (inactive)	0.939 (inactive)	1.07 (inactive)	1.23 (inactive)	1.03 (inactive)	0.859 (inactive)
CC1Cc2ccccc2N1NC(=O)c1ccc(Cl)c(S(N)(=O)=O)c1 (stereo not drawn) [Indapamide] (20 µM)	1.04	1.02	0.929	0.659	1 (inactive)	1.01 (inactive)	1.01 (inactive)	1 (inactive)	1 (inactive)	0.977 (inactive)	1 (inactive)	1.03 (inactive)
COc1cnc(NS(=O)(=O)c2ccc(N)cc2)nc1 [Sulfameter] (20 µM)	0.997	0.976	0.981	1.35	1.01 (inactive)	0.945 (inactive)	1.03 (inactive)	1.01 (inactive)	0.996 (inactive)	1.03 (inactive)	0.987 (inactive)	1.01 (inactive)
CC1(C)O[C@@H]2C[C@H]3[C@@H]4C[C@H](F)C5=CC(=O)C=C[C@]5(C)[C@@]4(F)[C@@H](O)C[C@]3(C)[C@]2(C(=O)CO)O1 [Fluocinolone acetonide] (20 µM)	1.13	1.04	1.01	0.973	1.06 (inactive)	1.02 (inactive)	0.996 (inactive)	1.05 (inactive)	1.04 (inactive)	1.05 (inactive)	1 (inactive)	0.976 (inactive)
CCC[C@@H]1C[C@@H](C(=O)N[C@@H]([C@H]2O[C@H](SC)[C@H](OP(=O)(O)O)[C@@H](O)[C@H]2O)[C@H](C)Cl)N(C)C1 [Clindamycin Phosphate] (20 µM)	0.836	1.04	0.998	0.709	1.01 (inactive)	0.917 (inactive)	0.844 (inactive)	1.02 (inactive)	1.01 (inactive)	0.987 (inactive)	0.999 (inactive)	0.86 (inactive)
CN(C)CCN(Cc1ccc(Cl)cc1)c1ccccn1 [Chloropyramine hydrochloride] (20 µM)	0.894	1.03	0.92	0.771	0.98 (inactive)	1.05 (inactive)	1.16 (inactive)	0.817 (inactive)	0.975 (inactive)	1.58 (active)	0.994 (inactive)	1.27 (inactive)
CCN(CC)CC(=O)Nc1c(C)cccc1C [Lidocaine hydrochloride] (20 µM)	0.845	0.973	0.979	0.66	1.08 (inactive)	1.01 (inactive)	1.01 (inactive)	0.95 (inactive)	1.01 (inactive)	0.975 (inactive)	0.988 (inactive)	1.05 (inactive)
